Reference: PubChem BioAssay AID902 (National Center for Advancing Translational Sciences (NCATS), 2007)
Hit rate of the full screen: of about 130,000 compounds, about 1,900 (1.5%) were called active. About 5% were inconclusive and are not listed. Shown is part of a subset that was picked to be rich in actives. A number with no mark means an inactive call. Calls follow the shape of the dose curve; as a rule, active = well fitted cell-killing curve with a large enough effect; inconclusive = small, poorly fitted or top-dose-only effect; inactive = no such curve, though single readings can be large or run the other way.

Test: qHTS Screen for Compounds that Selectively Target Cancer Cells with p53 Mutations: Cytotoxicity of p53ts Cells at the Nonpermissive Temperature; also: nearly all actives have a fitted effect of over 55% in size
Settings: H1299-p53A138V viability at 39C, ATP luminescence, 24 h; series mostly up to 46.1 µM; activity change, negative = cell killing: at the top concentration
Source text: NIH Chemical Genomics Center [NCGC] NIH Molecular Libraries Screening Centers Network [MLSCN] MLSCN Grant: 1 X01 MH079844-01 Assay Submitter (PI): Dr. SUN, YI, University of Michigan NCGC Assay Overview: Synthetic Lethal Screen for Compounds to Kill Cancer Cells with p53 Mutation. Tumor suppressor gene p53 serves as a major cellular barrier against tumorigenesis. […] The goal of this screening is to identify small molecule probes that selectively kill cancer cells with mutations in p53. This screening was carried out using two lines of H1299 lung cancer cells. The H1299-p53 A138V line express a temperature sensitive p53 mutant (p53ts) in which the mutant p53 protein (A138V) is in the mutant confirmation when grown at 39C (the nonpermissive temperature) and in the wild type conformation when grown at 32C (the permissive temperature). A H1299-neo line (p53 null) grown at both 39C and 32C were used as counter-screens to filter out false positive associated with temperature shifting. The small molecular compounds that selectively target mutant p53-containing cancer cells were selected as candidate probes for further study. A cytotoxicity assay based on the measurement of ATP contents in cells was used in this screen. Concentration-responses of all the compounds in the library collection were determined in qHTS using the cell lines and temperature conditions as above.
NCGC Assay Protocol Summary: Both the H1299-p53A138V and H1299-neo cell lines were provided by Dr.Yi Sun, a PI at the University Michigan. The cells were maintained and cultured at 37C. The resuspended frozen cells were used to plate the cells in the 1536-well assay plates at a density of 600 cells per well in 5 ul medium. The assay plates with the cells were incubated at 37C for 16 to 30 hours before the experiments. The library compounds in DMSO solution were added to the cells in assay plates and incubated 24 hours at 39C (for mutant p53 conformation) or 32C (for normal p53 conformation as control). An ATP_lite assay kit (PerkinElmer) was used to determine the cell viability. Tomaxifen (100uM) was used as the positive control for cell killing. Data were normalized to the controls for basal activity (DMSO only) and 100% killing (100uM tamoxifen). AC50 values were determined from concentration-response data modeled with the standard Hill equation. P53 assay protocol: 1. Reagent; 5 uL H1299-p53A138V or H1299-neo cell cells/well 2. Time; overnight; 37C incubation 3. Compounds; 23 nL; 5.9 nM to 46 uM 4. Controls; 23 nL; Tamoxifen 100 uM 5. Time; 24 hr; 39C incubation 6. Reagent; 3 uL; ATP_Lite reagent 7. Time; 20 min; Room Temperature 8. Detection; Luminescence; Viewlux plate reader Keywords: p53, synthetic lethal, cancer, cell viability, cytotoxicity, H1299 cell line, luminescence, MLSMR, MLSCN, NIH Roadmap, qHTS, NCGC
% is scaled to controls: 0 for no effect and ±100 for the full control effect; potency is read from the fitted curve at half-maximal effect.

SMILES | Potency | activity change, negative = cell killing
CCN1C[C@]2(C)CC[C@H](O)[C@@]34[C@@H]5CC6[C@@H](OC)C[C@@](O)([C@@H]5[C@@H]6O)[C@H](C[C@@H]23)[C@H]14 |  | 1.08% [at 20.6 µM]
COc1cc(C(c2c(O)c3ccccc3oc2=O)c2c(C)n(C)n(-c3ccccc3)c2=O)ccc1O (stereo not given) |  | 21.9%
C[C@@]12CCC3C(CC[C@@H]4CC(O)CC[C@@]34C)C1CCC2O (stereo not given in full) |  | 7.74%
CC[C@@H]1CN2CC[C@@H]1C[C@H]2[C@H](O)c1ccnc2ccc(OC)cc12 |  | -2.09%
Clc1ccc(C(c2ccc(Cl)cc2)n2cc[n+](C[C@@H](OCc3ccc(Cl)cc3Cl)c3ccc(Cl)cc3Cl)c2)cc1 | 15.8 µM (active) | 
Cn1c(O)c(C=NCCN2CCNCC2)c(=O)n(C)c1=O |  | 22.6%
CN1C2CC3CC1C(O3)C2O (stereo not given) |  | 9.45%
Cc1ccc(-n2c(/C=C/c3cccc(C(F)(F)F)c3)nc3ccccc3c2=O)cc1 |  | -23.3%
Clc1ccc([C@@H]2C[C@H]3CC[C@@H]2N3)cn1 |  | -3.71%
C=CCSSCC=C |  | -2.47%
CC(C)(O)/C=C\C(=O)[C@](C)(O)[C@H]1[C@H](O)C[C@]2(C)[C@@H]3CC=C4[C@@H](C=C(O)C(=O)C4(C)C)[C@]3(C)C(=O)C[C@@]12C |  | -1.33% [at 9.22 µM]
CC(=O)OC1C2CCC3C1(CC(O)[C@@]1(O)[C@@H](CC(O)C1(C)C)[C@]3(C)O)C[C@@]2(C)O (stereo not given in full) |  | -10.4%
CN(C)C(=O)Oc1cc(OC(=O)N(C)C)cc(C(O)CNC(C)(C)C)c1 (stereo not given) |  | -8.98%
Fc1ccc(C(OCCN2CCN(C/C=C\c3ccccc3)CC2)c2ccc(F)cc2)cc1 | 31.6 µM (active) | 
CC1=CC(=O)C2=C(C)C[C@H](O)[C@H]3[C@H](C)C(=O)O[C@@H]3C12 (stereo not given in full) |  | 3.03%
CC(C)(Cc1c[nH]c2ccc(Cl)cc12)NCCOc1ccccc1OCC1CC1 | 25.1 µM (active) | 
C[C@@]1([C@@H](NP(=O)(c2ccccc2)c2ccccc2)c2ccccc2)C[C@H]1CCO |  | -4.77%
NCCc1c[nH]c2ccc(O)cc12 | inactive | 
CCN(CC)CCn1ncc2c(N)ncnc21 |  | -0.868% [at 9.22 µM]
COc1ccc(C2Oc3c(I)c(OC)cc(OC)c3CC2O)cc1OC (stereo not given) |  | -12.1%

SMILES | Potency | activity change, negative = cell killing
O=C(NC(c1ccc(Cl)cc1)P(=O)(Oc1ccccc1)Oc1ccccc1)OCc1ccccc1 (stereo not given) |  | 10.7%
C[C@]12CC[C@H](O)C[C@@H]1CC[C@H]1[C@H]2CC[C@]2(C)C(=O)CC[C@@H]12 | inactive | 
Cn1cc(/C=C/c2nc3ccccc3c(=O)n2-c2ccccc2)c2ccccc21 |  | 1.73%
O=C1C2CCN(CC2)C1(CO)CO | inactive | 
O=C(N/N=C/c1c(O)n(Cc2ccccc2)c(=O)[nH]c1=O)c1ccccc1 |  | -16%
CCCCN1C2CCC1CC(OC(c1ccc(F)cc1)c1ccc(F)cc1)C2 (stereo not given) | 12.6 µM (active) | 
CC[C@@](O)(C(=O)O)c1cc2n(c(=O)c1CO)Cc1cc3ccccc3nc1-2 |  | 11.1% [at 9.22 µM]
CCC(C)C(=O)O[C@@H]1C[C@@]2(C)C(c3ccoc3)OC(=O)CC23OC2(C)O[C@@]14[C@@]1(C)C(CC(=O)OC)C5(C)CC1(O)C(O)(C5OC(=O)C1(C)OC1C)C(OC(C)=O)[C@@]34O2 (stereo not given in full) |  | 0.427%
N#Cc1c(Cl)c(Cl)c(Cl)c(C#N)c1Cl | 6.31 µM (active) | 
COc1ccc(NC(=O)Nc2cccc3cccnc23)cc1 | 15.8 µM (active) | 
C/C(=C\C=C/[C@@H](C)C(=O)O)[C@H]1CN[C@H](C(=O)O)[C@@H]1CC(=O)O |  | -2.1%
Cc1ccc(N2C(=O)NC(=O)C(CCc3ccncc3)(Cc3cccc(Cl)c3Cl)C2=O)cc1 (stereo not given) |  | 31.4%
c1csc(CN2CC3(CCNCC3)C2)n1 |  | 7%
O=C(Nc1ccc(Cl)cc1C(=O)c1ccccc1)c1cc(Cl)cc(Cl)c1 |  | -11.9%
Cc1nnc(NC(=O)c2cccn(Cc3cccc(F)c3)c2=O)s1 |  | -3.63%
Cc1cccc(Cn2cccc(C(=O)Nc3ccc4c(c3)OCCO4)c2=O)c1 |  | -14.4%
CC(C)Oc1ccc(NC(=O)c2cc3ccccc3o2)cc1 | 6.31 µM (active) | 
CCN(CC)c1ccc(C2C(C(N)=O)=C(C)Nc3nc(SCc4ccccc4)nn32)cc1 (stereo not given) |  | 26.9%
COc1cc2c(cc1OC)[C@@H]1C(=O)c3ccc(O)c(CC=C(C)C)c3OC1CO2 (stereo not given in full) |  | -2.98%
CC(C)(c1ccc(OC[C@@H]2CO2)cc1)c1ccc(OC[C@H]2CO2)cc1 | 12.6 µM (active) | 
